mHTT-CaM PPI inh: inhibitors of human mutant huntingtin-calmodulin interaction; P42858; AlphaScreen His-mHTT/GST-CaM binding, luminescence; inhibition, % at 15 µM; actives 3.6% (n = 190,000); AID 1671202;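 note: 0% = both proteins with DMSO and 100% = one protein alone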
Pf apPOL inh: Pf-apPOL DNA polymerase inhibition | Recombinant Pf-apPOL, molecular beacon fluorescence, 1.5 h | inhibition, % at 10 µM | actives 0.25% (n = 210,000)
Active calls of the source: *; · = no result shown; ! = a repeat was not active. The entries come from a sample that favours hits as a whole. Cut-off read from the data, not from the text of the source: active = inhibition above about 50%; inactive = the rest.

SMILES	mHTT-CaM PPI inh	Pf apPOL inh
O=C(Nc1ccc(Nc2cc(-n3cccn3)ncn2)cc1)c1ccco1	100*	-31
COc1ccc(CNC(=O)c2cc3nc(-c4cccs4)cc(C(F)(F)F)n3n2)cc1	1	14
Cc1cc(OCC(=O)N2N=C(C3CCCCC3)CC2(O)C(F)(F)F)ccc1Cl (centres undefined)	100*	1
Cc1nn(C)c(C)c1Sc1ccc(Br)cc1	60*!	-3
CCCn1cnc2c1c(=O)n(CC(C)C)c(=O)n2-c1ccc(Cl)cc1	-1	-1
CCOc1ccc(CC(=O)N2CCN(c3nc(CN4CCOCC4)cs3)CC2)cc1	12	-5
Cc1ccnc(NC(c2ccc(F)cc2)c2ccc3cccnc3c2O)c1 (centres undefined)	98*	2
CCCCN(CC)C(=O)c1sc2ncn(Cc3ccccc3F)c(=O)c2c1C	7	-1
CC(Oc1ccccc1)C(=O)N[C@@H]1C(=O)N2[C@@H]1SC(C)(C)[C@@H]2C(=O)OCc1ccccc1 (some centres undefined)	36	-7
Cc1nccn1CC(C)C(=O)O (centres undefined)	0	1
CSC1=N/C(=C\c2cc(Br)ccc2OCC(=O)O)C(=O)S1	68*	-3
O=C(Nc1ccc2c(c1)OCCO2)c1ccnc(N2CCNC(c3ccccc3)C2)c1 (centres undefined)	16	4
Cc1ccccc1-n1c(O)c(C2=c3cc(Br)ccc3=NC2=O)sc1=O	63*	7
CN1C(=O)C2(NN=C(c3ccccc3)S2)c2cc(Br)ccc21 (centres undefined)	100*	-3
O=C(c1ccc(F)cc1)N1CCN(c2cc(N3CCCCCC3)c(F)cc2[N+](=O)[O-])CC1	34	-3
Cc1cccc(OCC(O)CN2CCN(CC(O)COc3cccc(C)c3)CC2)c1 (centres undefined)	12	-2
COc1ccc(-c2c(-c3ccc(O)cc3O)n[nH]c2C)cc1	35	12
O=[N+]([O-])c1cc(CN2CCOCC2)c2cccnc2c1O	100*	-60
CC(=O)Nc1nc2nccc(-c3ccccc3)n2n1	-4	-6
Cc1ccccc1C(=O)N1CCc2c(c(C(=O)NCc3ccc(F)cc3)nn2C)C1	35	-12
COc1cc(C(=O)Oc2ccc3c(c2)OC(=Cc2ccncc2)C3=O)cc(OC)c1OC	0	-4
Cc1cccc(NC(=O)N2CCc3[nH]cnc3C2c2ccncc2)c1 (centres undefined)	-6	-1
CCN1CCN(c2ncc3c(n2)CCN(Cc2ccccc2F)C3)CC1	56*	-3
Oc1ccc(Nc2nc(NCc3ccco3)c3ccccc3n2)cc1	53*	-1
O=C(Cc1ccccc1)Nc1ccc(N2CCCC2)cc1	92*	-10
SMILES	mHTT-CaM PPI inh	Pf apPOL inh
Cc1cc(C(=O)Nc2nnc(-c3cccs3)o2)no1	-1	7
CCCC(=O)NC(c1ccc(OC)c(OC)c1)c1cc(Cl)c2cccnc2c1O (centres undefined)	25	-50
CC1=NN(c2ccccc2)C(=O)/C1=C/c1ccccc1	17	-5
COc1ccc(C(C[N+](=O)[O-])c2c(C)[nH]c3ccccc23)cc1OC (centres undefined)	50	-7
CCCc1c(C)nc2c(C(=O)NCc3ccc(C)cc3)c[nH]n2c1=O	21	10
COc1nccnc1NC1CCN(S(=O)(=O)c2cccnc2)CC1	-1	-4
O=C(Cc1c[nH]c2ncccc12)NCc1ccccc1	1	-1
CCOCC(=O)N1CCC(c2cnn(-c3ccccc3)c2)CC1	-8	-6
O=C1c2ccccc2C(=O)c2c1oc1c3c(ccc21)OCN(CCc1ccccc1)C3	61*	-4
CN(CC(=O)NCc1ccc(F)cc1)S(=O)(=O)c1ccc2[nH]c3c(c2c1)CCCC3	41	-4
c1ccc(Nc2nc(-c3ccccc3)[n+](-c3ccccc3)s2)cc1	22	-8
O=C(CN1CCN(C(=O)Nc2ccccc2)CC1=O)NCc1ccc2c(c1)OCO2	-6	-1
O=Cc1cn[nH]c1-c1ccccc1	-6	-4
O=C(CC(NCc1ccccn1)C(=O)O)Nc1cc(Cl)ccc1Cl (centres undefined)	100*	-1
CC(C)n1c2ccc(Br)cc2c2nc3ccccc3nc21	-5	82*
OCCN1CCN(C2C3CC4CC(C3)CC2C4)CC1 (centres undefined)	1	62*
CC(=O)Nc1ccc2nc(-c3ccc(-c4nc5ccc(NC(C)=O)cc5[nH]4)cc3)[nH]c2c1	·	35
O=C(CCCSc1ccc(NC(=O)c2ccc(F)cc2)nn1)NCCN1CCOCC1	-10	-8
Cc1cc(C)c(S(=O)(=O)N2CCN(C(=O)c3cccc([N+](=O)[O-])c3)CC2)c(C)c1	7	-5
CCCC(=O)Nc1ccc(NC(=O)COc2ccc(Cl)cc2Cl)cc1	9	6
O=C(Cn1cccc1-c1nnc(-c2ccccc2)o1)N1CCc2ccccc21	-4	-6
